From article PMC11006913 come the findings set out here.

Changes are numbered by the printed parent chain.

Test in all cases: PBM; 200 nM protein, PBS
Holding throughout (settings): dsDNA, one strand shown

The target of assay [1] is T1, VENTX (Homo sapiens, UniProt O95231 78-163, R121Q).
T1 sequence: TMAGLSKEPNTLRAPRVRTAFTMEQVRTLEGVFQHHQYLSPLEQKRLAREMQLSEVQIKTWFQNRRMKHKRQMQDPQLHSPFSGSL

The target of assay [2] is T2, VENTX (Homo sapiens, UniProt O95231 78-163, Y115F).
T2 sequence: T1 sequence with Y38F, Q44R

Assay [3] addresses HOXA2 (Homo sapiens, UniProt O43364 129-215, R185T).
In assay [4] the target is ALX3 (Homo sapiens, UniProt O95076 139-225, N203Q).
Chain of ALX3 (Homo sapiens, UniProt O95076 139-225, N203Q) (O95076 139-225 N203Q): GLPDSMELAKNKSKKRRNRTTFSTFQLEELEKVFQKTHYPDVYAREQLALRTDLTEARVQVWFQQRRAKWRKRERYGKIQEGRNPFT
Assay [5] has as its target HOXA2 (Homo sapiens, UniProt O43364 129-215, R185K).
A further assay concerns the target MSX2 (Homo sapiens, UniProt P35548 130-214).
Assay [6] deals with ALX3 (Homo sapiens, UniProt O95076 139-225).
Chain of ALX3 (Homo sapiens, UniProt O95076 139-225) (O95076 139-225): as the sequence (O95076 139-225 N203Q) above, with Q65N counted along it
Assay [7] addresses ALX3 (Homo sapiens, UniProt O95076 139-225, L168V).
For assay [8], the target named is HOXA2 (Homo sapiens, UniProt O43364 129-215, Y150S).
Chain of HOXA2 (Homo sapiens, UniProt O43364 129-215, Y150S) (O43364 129-215 Y150S): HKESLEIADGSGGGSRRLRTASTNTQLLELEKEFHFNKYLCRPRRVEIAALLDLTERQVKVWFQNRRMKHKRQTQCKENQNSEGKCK
In assay [9] the target is ALX3 (Homo sapiens, UniProt O95076 139-225, N203S).
Chain of ALX3 (Homo sapiens, UniProt O95076 139-225, N203S) (O95076 139-225 N203S): as the sequence (O95076 139-225 N203Q) above, with Q65S counted along it
Assay [10] concerns the target HOXA2 (Homo sapiens, UniProt O43364 129-215).
The target in assay [11] is T3, PAX4 (Homo sapiens, UniProt O43316 9-242, R200K).
T3 sequence: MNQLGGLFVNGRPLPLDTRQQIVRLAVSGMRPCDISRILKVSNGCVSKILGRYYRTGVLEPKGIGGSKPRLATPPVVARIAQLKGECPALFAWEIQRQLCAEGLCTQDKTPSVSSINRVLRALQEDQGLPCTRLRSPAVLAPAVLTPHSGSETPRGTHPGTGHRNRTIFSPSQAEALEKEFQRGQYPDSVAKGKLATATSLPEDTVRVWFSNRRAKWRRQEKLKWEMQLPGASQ

The target in assay [12] is T4, PAX4 (Homo sapiens, UniProt O43316 9-242).
T4 sequence: T3 sequence with K192R

The target of assay [13] is T5, PAX4 (Homo sapiens, UniProt O43316 9-242, R200Q).
T5 sequence: T3 sequence with K192Q

For assay [14], the target named is T6, PAX4 (Homo sapiens, UniProt O43316 9-242, F177V).
T6 sequence: T3 sequence with F169V, K192R

Assay [15] addresses T7, PAX4 (Homo sapiens, UniProt O43316 9-242, F177Y).
T7 sequence: T3 sequence with F169Y, K192R

Assay [16] addresses T8, PAX4 (Homo sapiens, UniProt O43316 9-242, R227W).
T8 sequence: T3 sequence with K192R, R219W

A further assay has as its target HOXA4 (Homo sapiens, UniProt Q00056 201-287, W262F).

Chain of HOXA2 (Homo sapiens, UniProt O43364 129-215, R185K) (O43364 129-215 R185K): as the sequence (O43364 129-215 Y150S) above, with S22Y, R57K counted along it
Chain of MSX2 (P35548 130-214): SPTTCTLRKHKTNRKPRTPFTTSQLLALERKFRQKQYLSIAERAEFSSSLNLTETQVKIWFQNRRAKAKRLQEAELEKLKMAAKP
Chain of HOXA2 (Homo sapiens, UniProt O43364 129-215, R185T) (O43364 129-215 R185T): as the sequence (O43364 129-215 Y150S) above, with S22Y, R57T counted along it
Chain of ALX3 (Homo sapiens, UniProt O95076 139-225, L168V) (O95076 139-225 L168V): as the sequence (O95076 139-225 N203Q) above, with L30V, Q65N counted along it
Chain of HOXA2 (Homo sapiens, UniProt O43364 129-215) (O43364 129-215): as the sequence (O43364 129-215 Y150S) above, with S22Y counted along it
Chain of HOXA4 (Q00056 201-287 W262F): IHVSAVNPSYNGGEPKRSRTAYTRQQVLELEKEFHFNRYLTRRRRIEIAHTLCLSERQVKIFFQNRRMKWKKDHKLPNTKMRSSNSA

For the sequence CAATTAGG, the binding signal with VENTX [1] was 12 upbm affinity estimate (log intensity, higher = more binding, comparable within an allelic series); with VENTX [2], 11.7 upbm affinity estimate (log intensity, higher = more binding, comparable within an allelic series); with HOXA2 [3], 12.9 upbm affinity estimate (log intensity, higher = more binding, comparable within an allelic series); in the assay with ALX3 [4], 8.27 upbm affinity estimate (log intensity, higher = more binding, comparable within an allelic series); in the assay with HOXA2 [5], 13 upbm affinity estimate (log intensity, higher = more binding, comparable within an allelic series); in the assay with MSX2, 13.8 upbm affinity estimate (log intensity, higher = more binding, comparable within an allelic series). In addition, the binding signal in the assay with ALX3 [6] was 12.2 upbm affinity estimate (log intensity, higher = more binding, comparable within an allelic series); in the assay with ALX3 [7] it was 9.81 upbm affinity estimate (log intensity, higher = more binding, comparable within an allelic series); with HOXA2 [8] it was 10.8 upbm affinity estimate (log intensity, higher = more binding, comparable within an allelic series); in the assay with ALX3 [9], 8.37 upbm affinity estimate (log intensity, higher = more binding, comparable within an allelic series); in the assay with HOXA2 [10] it was 12.1 upbm affinity estimate (log intensity, higher = more binding, comparable within an allelic series).

In the case of AATTAACG, the binding signal with VENTX [1] is 11.7 upbm affinity estimate (log intensity, higher = more binding, comparable within an allelic series); with PAX4 [11], 11.6 upbm affinity estimate (log intensity, higher = more binding, comparable within an allelic series); in the assay with VENTX [2], 11.5 upbm affinity estimate (log intensity, higher = more binding, comparable within an allelic series); in the assay with PAX4 [12], 12.2 upbm affinity estimate (log intensity, higher = more binding, comparable within an allelic series); with ALX3 [4], 8.41 upbm affinity estimate (log intensity, higher = more binding, comparable within an allelic series); in the assay with PAX4 [13], 12 upbm affinity estimate (log intensity, higher = more binding, comparable within an allelic series). Besides, the binding signal was 10.6 upbm affinity estimate (log intensity, higher = more binding, comparable within an allelic series) with PAX4 [14]; 12.5 upbm affinity estimate (log intensity, higher = more binding, comparable within an allelic series) with ALX3 [6]; 11 upbm affinity estimate (log intensity, higher = more binding, comparable within an allelic series) with PAX4 [15]; 10.1 upbm affinity estimate (log intensity, higher = more binding, comparable within an allelic series) with ALX3 [7]; 10.9 upbm affinity estimate (log intensity, higher = more binding, comparable within an allelic series) with PAX4 [16]; 11.6 upbm affinity estimate (log intensity, higher = more binding, comparable within an allelic series) with HOXA4. The binding signal in the assay with ALX3 [9] was 8.55 upbm affinity estimate (log intensity, higher = more binding, comparable within an allelic series).

Consider CAATTAGA, for which the binding signal is 11.8 upbm affinity estimate (log intensity, higher = more binding, comparable within an allelic series) with VENTX [1]; 12.5 upbm affinity estimate (log intensity, higher = more binding, comparable within an allelic series) in the assay with HOXA2 [3]; 8.27 upbm affinity estimate (log intensity, higher = more binding, comparable within an allelic series) in the assay with ALX3 [4]; 13.8 upbm affinity estimate (log intensity, higher = more binding, comparable within an allelic series) with MSX2; 12.4 upbm affinity estimate (log intensity, higher = more binding, comparable within an allelic series) in the assay with ALX3 [6]; 9.72 upbm affinity estimate (log intensity, higher = more binding, comparable within an allelic series) in the assay with ALX3 [7]. Also, in the assay with ALX3 [9], the binding signal was 8.34 upbm affinity estimate (log intensity, higher = more binding, comparable within an allelic series).

GAGGGGGC: the binding signal is 7.01 upbm affinity estimate (log intensity, higher = more binding, comparable within an allelic series) with HOXA2 [3]; 10.1 upbm affinity estimate (log intensity, higher = more binding, comparable within an allelic series) in the assay with HOXA2 [5]; 10.2 upbm affinity estimate (log intensity, higher = more binding, comparable within an allelic series) with HOXA2 [8]; 7.38 upbm affinity estimate (log intensity, higher = more binding, comparable within an allelic series) with HOXA2 [10].

With CCAATTAG, the binding signal was 12.3 upbm affinity estimate (log intensity, higher = more binding, comparable within an allelic series) with VENTX [1]; 11.7 upbm affinity estimate (log intensity, higher = more binding, comparable within an allelic series) with PAX4 [11]; 11.9 upbm affinity estimate (log intensity, higher = more binding, comparable within an allelic series) in the assay with VENTX [2]; 12.2 upbm affinity estimate (log intensity, higher = more binding, comparable within an allelic series) with PAX4 [12]; 12.9 upbm affinity estimate (log intensity, higher = more binding, comparable within an allelic series) with HOXA2 [3]; 8.31 upbm affinity estimate (log intensity, higher = more binding, comparable within an allelic series) with ALX3 [4]. Moreover, the binding signal with PAX4 [13] was 12.2 upbm affinity estimate (log intensity, higher = more binding, comparable within an allelic series); with HOXA2 [5], 13.3 upbm affinity estimate (log intensity, higher = more binding, comparable within an allelic series); with PAX4 [14], 10.4 upbm affinity estimate (log intensity, higher = more binding, comparable within an allelic series); in the assay with MSX2 it was 14 upbm affinity estimate (log intensity, higher = more binding, comparable within an allelic series); with ALX3 [6] it was 12.7 upbm affinity estimate (log intensity, higher = more binding, comparable within an allelic series); with PAX4 [15], 10.8 upbm affinity estimate (log intensity, higher = more binding, comparable within an allelic series). Also, the binding signal is 10.4 upbm affinity estimate (log intensity, higher = more binding, comparable within an allelic series) in the assay with ALX3 [7]; 10.8 upbm affinity estimate (log intensity, higher = more binding, comparable within an allelic series) with PAX4 [16]; 10.8 upbm affinity estimate (log intensity, higher = more binding, comparable within an allelic series) with HOXA2 [8]; 8.47 upbm affinity estimate (log intensity, higher = more binding, comparable within an allelic series) in the assay with ALX3 [9]; 12.1 upbm affinity estimate (log intensity, higher = more binding, comparable within an allelic series) with HOXA2 [10].
